High-throughput results deposited in PubChem by National Center for Advancing Translational Sciences (NCATS).
The full list was thinned out, with hits kept by preference.
Shiga toxin inh: Shiga toxin inhibition; Vero cells, Shiga toxin protein synthesis inhibition reporter; inhibition, % at 38.7 µM; actives 9.2% (n = 290,000); in the data active = inhibition mostly above about 28%, no sharp cut-off; inactive = mostly below about 43%; also: 0% is about no effect
FBPA Giardia inh: blocks Giardia fructose-bisphosphate aldolase activity. AID 2451. purified Giardia FBPA. actives 0.71% (n = 290,000). Potency, µM (titrated, usually from 59.6 µM), for the others: at the top dose activity, negative = inhibition, most hits filed as inhibitors; also: potency is read from the fitted curve at half-maximal effect; % is scaled to controls: 0 for no effect and ±100 for the full control effect; nearly all actives have a fitted effect of over 55% in size
Target sequence (A8B2U2 whole entry, looked up): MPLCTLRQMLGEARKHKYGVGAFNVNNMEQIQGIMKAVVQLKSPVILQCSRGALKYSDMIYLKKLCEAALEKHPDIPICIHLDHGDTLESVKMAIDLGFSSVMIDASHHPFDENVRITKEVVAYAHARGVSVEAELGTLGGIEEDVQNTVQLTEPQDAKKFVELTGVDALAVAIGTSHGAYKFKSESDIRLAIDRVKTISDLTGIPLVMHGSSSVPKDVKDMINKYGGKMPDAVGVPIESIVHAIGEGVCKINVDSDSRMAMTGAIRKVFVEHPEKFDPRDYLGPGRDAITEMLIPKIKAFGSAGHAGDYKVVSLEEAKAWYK
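40 nM FBPA preincubated 10 min at RT with compound (up to 57.5 uM final), then substrate plus GAPDH/TPI/NAD/arsenate coupling and diaphorase/resazurin added. Fluorescence read after 20 min at RT, 525/598 nm.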
CHX counter: counter-screen for Shiga toxin inhibitors: cycloheximide protein synthesis inhibition; cell reporter, cycloheximide protein synthesis inhibition counterscreen; actives 12% (n = 300,000); max response, %; in the data active = max response mostly above about 13%, no sharp cut-off; inactive = mostly below about 14%; also: read at 38.3 µM for the half of the compounds with a filed dose; 0% is about no effect
RE007 growth inh: less growth of the S. pombe RE007 Vpr strain; S. pombe RE007 Vpr strain, BacTiter-Glo ATP luminescence, 24 h; AID 651644; actives 0.21% (n = 360,000); Potency, µM (doses to about 92.2 µM), for inactives: at the top dose activity change, negative = less growth, most hits filed as inhibitors; active = well fitted falling curve with a large enough effect; inconclusive = small, poorly fitted or top-dose-only effect; inactive = no such curve, though single readings can be large or run the other way; also: potency is read from the fitted curve at half-maximal effect; % is scaled to controls: 0 for no effect and ±100 for the full control effect; nearly all actives have a fitted effect of over 50% in size
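Fission yeast strain RE007, carrying one chromosomally integrated HIV-1 vpr copy, was seeded at OD 0.01 in PMG+AL medium with 23 nL pinned compound. After 24 h at 30 °C and 99% humidity, viability was read by BacTiter-Glo luminescence.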
LmPK inh: LmPK (Leishmania mexicana) enzyme inhibition. Q27686. purified LmPK, Kinase-Glo ATP luminescence, 1 h. Potency, µM (top dose mostly 57.5 µM), for the others: at the highest dose activity change, negative = inhibition, actives largely listed as inhibitors. actives 0.37% (n = 290,000); also: potency is read from the fitted curve at half-maximal effect; % is scaled to controls: 0 for no effect and ±100 for the full control effect
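Purified LmPK (0.1 nM) converted ADP (0.1 mM) to ATP with PEP (0.5 mM) in imidazole buffer pH 7.2 with KCl and MgCl2, 1 h at room temperature. ATP was read by Kinase-Glo luminescence; data normalized to uninhibited and no-enzyme controls.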
TbPYK inhibitor: blocks Trypanosoma brucei pyruvate kinase | Q57TT1 | TbPYK enzyme, Kinase-Glo Plus ATP luminescence, 45 min | Potency, µM (doses to about 76.8 µM), for inactives: at the top dose activity, negative = inhibition, usual class: inhibitors | actives 0.12% (n = 410,000) | AID 624173; also: potency is read from the fitted curve at half-maximal effect; % is scaled to controls: 0 for no effect and ±100 for the full control effect; nearly all actives have a fitted effect of over 50% in size
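Assay buffer: 50 mM TEA pH 7.2, 100 mM KCl, 10 mM MgCl2, 0.05% BSA, 0.01% Tween-20. Pyruvate kinase from T. brucei plus substrate met compound, then ADP (130 uM final). Luminescence was read post 45 min RT.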
An asterisk follows results filed as active; ? = inconclusive; nt = no result shown; [ ] = dose if it differs, or a comment. Unless noted, calls follow the shape of the dose curve; as a rule, active = well fitted curve in the direction sought with a large enough effect; inconclusive = small, poorly fitted or top-dose-only effect, or another doubt; inactive = no such curve, though single readings can be large; an effect the other way counts as inactive or inconclusive.

SMILES	Shiga toxin inh	FBPA Giardia inh	CHX counter	RE007 growth inh	LmPK inh	TbPYK inhibitor
COc1ccc(/C=C2/SC(=O)N(CCNC(=O)C3CCCN3C(=O)c3cccs3)C2=O)cc1 (configuration not stated)	63*	0%	32*	0%	1%	-4%
O=C(CSc1ccccc1)Nc1nc2ccccc2[nH]1	84*	-5%	28*	15%	-1%	-1%
COc1ccc2c(CNC3CCC(C)CC3)c(C(=O)O)n(Cc3ccc(F)cc3)c2c1 (configuration not stated)	nt	nt	nt	nt	nt	-8%
CC(C)CCNC(=O)CN1C(=O)CN=C(c2ccccc2)c2ccccc21	-3	2%	-4	-19%	0%	-3%
CC(=O)c1c(Nc2ccc3c(c2)OCCO3)oc(C)cc1=O	118*	?	52*	-1%	-3%	1%
Cc1cccc(N=Nc2ccc(N(C)C)cc2)c1	126*	0%	43*	-16%	1%	1%
CCOC(=O)c1sc(Nc2ccc(Br)cc2)nc1C	89*	?	30*	?	2%	2%
O=C(CCCOc1ccccc1)NCCc1nc2ccccc2[nH]1	-8	0%	-2	-16%	2%	-7%
Fc1ccc(CO/N=C/C2=C(Cl)c3ccccc3CC2)cc1	80*	8%	12*	-13%	-7%	4%
O=c1nccc(N/N=C/c2ccccc2)[nH]1	37*	?	37*	-1%	-4%	-14%
COC(=O)[C@@]12C[C@@H](CC(=O)NCCCCc3ccccc3)C(=O)N(Cc3cccc4ccccc34)C1=CCC(C)(C)C2	nt	nt	nt	6%	nt	nt
CN(CC(=O)Nc1cccc(F)c1)C(=O)c1ccc(-c2ccc(Cl)cc2)o1	71*	nt	23*	-7%	2%	-8%
O=C(Nc1nnc(SCc2ccccc2)s1)c1cccc([N+](=O)[O-])c1	11	?	5	-2%	-9%	-8%
CCOC(=O)c1ccc(NC(=O)Nc2cccc(C)n2)cc1	1	2%	-5	9%	1%	-3%
O=C(Nc1ccc2c(c1)OCO2)c1cc(-c2ccncc2)nc2ccccc12	21	-10%	19*	-8%	-13%	-5%
CCOC(=O)c1[nH]ncc1CN1CCc2ccc(NC(=O)C3CCCO3)cc2C1 (configuration not stated)	-11	-13%	1	6%	5%	-4%
COc1ccc(NCc2ccc(OC)c(OC)c2)cc1	17	?	15	nt	1%	nt
COc1c(Cl)cnn(-c2ccc(C)cc2)c1=O	66*	5%	25*	11%	-5%	5%
CC(C)CSc1nnc2c(n1)[nH]c1ccccc12	43	4%	32*	7%	4%	9%
Cc1cc(C)nc(SCc2cn3ccccc3n2)n1	27	-15%	22*	5%	1%	-1%
O=c1[nH]c2ccc(NCc3ccc(-c4ccccc4)o3)cc2[nH]1	nt	nt	nt	nt	nt	-4%
CC(O)(c1ccc(Cl)cc1)C(c1ccccc1)c1ccccn1 (configuration not stated)	nt	nt	nt	4%	nt	0%
Nc1cccc2c1C(=O)N(C(=O)/C=C/c1ccc(F)cc1)C2=O	76*	-5%	37*	?	-5%	1%
CCc1nnc(NC(=O)CN2CCN(C(=O)c3ccccc3)CC2)s1	-7	-2%	-1	5%	-3%	2%
CNC(=O)c1ccc(-c2ccc(Cl)c(Cl)c2)s1	66*	2%	42*	-15%	8%	-5%
SMILES	Shiga toxin inh	FBPA Giardia inh	CHX counter	RE007 growth inh	LmPK inh	TbPYK inhibitor
O=C(C=Cc1ccco1)c1cc(Cl)ccc1O	nt	nt	nt	?	nt	-1%
Cc1ccc(C)c(OCCC(=O)Nc2cccc(S(=O)(=O)N3CCCCC3)c2)c1	nt	nt	nt	26%	nt	3%
Cc1cc(C)cc(NC(=O)NC(C)C2CCCO2)c1 (configuration not stated)	8	-1%	9	2%	-7%	5%
O=C(Cn1ccc(=O)[nH]c1=O)Nc1ccc(O)c([N+](=O)[O-])c1	nt	nt	nt	-4%	nt	-1%
COc1ccc(-c2csc(NC(=O)C3CC(=O)N(c4ccc5c(c4)OCCO5)C3)n2)cc1 (configuration not stated)	14	-6%	24*	8%	5%	0%
COC(=O)c1cc(NC(=O)c2ccc(-c3ccccc3)cc2)ccc1Cl	15	1%	-1	1%	-6%	-2%
CCc1noc(C)c1C(=O)OCC(=O)NC(=O)c1ccccc1	24	7%	11	6%	-2%	1%
CCCCSCCCNC(=O)C1CCN(Cc2nc(-c3ccc(CC)cc3)oc2C)CC1	nt	nt	nt	nt	nt	2%
COc1ccc(OC)c(CNS(=O)(=O)c2c(C(=O)N3CCCCCC3)c(C)n(C)c2C)c1	nt	nt	nt	nt	nt	0%
Cc1ccc(S(=O)(=O)Nc2c(O)c3ccccc3oc2=O)cc1	-7	0%	6	-6%	1%	-1%
C/C(=N\NC(=O)C(O)c1ccccc1)c1ccc(Br)s1 (configuration not stated)	3	3%	15	2%	1%	-4%
CS(=O)(=O)c1ccc2nc(NC(=O)c3cccc(Cl)c3)sc2c1	30	0%	5	-11%	-10%	-18%
CCOC(=O)N1CCN(CC(=O)c2ccc(O)cc2O)CC1	34	13%	7	-12%	4%	1%
O=C(Nc1ccc(N2CCCCC2)cc1)c1ccc2ccccc2n1	78*	-17%	29*	-17%	7%	-2%
Cc1ccc(NC(=S)Nc2cc(C)on2)cc1	67*	1%	48*	-16%	-4%	-8%
CCCCCn1ncc2c3sc(C)cc3n(C)c2c1=O	91*	nt	32*	nt	nt	nt
N#C/C(=N\Nc1ccc(Cl)cc1)C(N)=S	46*	-25%	23*	-6%	2%	-10%
Cn1cc([N+](=O)[O-])c(C(=O)Nc2ccc(C(=O)N3CCCCC3)cc2)n1	29*	1%	11	1%	-7%	2%
COc1ccc(/C=C/C(=O)NCc2ccccn2)cc1	34*	5%	17*	8%	2%	-5%
CC(=O)Nc1c(C)nn(-c2ccccc2)c1N1CCC(C(=O)NCc2cccc(F)c2)CC1	nt	nt	nt	nt	nt	5%
Cc1cc(C)c(NC(=O)c2sc3nc(C)cc(C)c3c2N)c(C)c1	nt	nt	nt	nt	nt	-16%
CCCn1cnc2cc(NCc3cccc(OC)c3O)ccc21	126*	-4%	37*	0%	0%	-6%
CN1c2ccccc2C(=O)NC1c1ccc(Cl)cc1 (configuration not stated)	37	-1%	12*	3%	-3%	-11%
Cc1cc(C)c(C(=O)CN2C(=O)NC3(CCCCCC3)C2=O)cc1C	41*	2%	53*	12%	-1%	3%
CCNc1nnc(CSc2nc3ccccc3s2)s1	60*	1%	37*	11%	-2%	3%
Cc1nc(-c2ccc(NC(=O)/C=C\C(=O)O)cc2)cs1	50*	10%	18*	-8%	-2%	?
C=CCC1(C(C)CCC)C(=O)NC(=O)NC1=O (configuration not stated)	nt	nt	nt	nt	nt	0%[157 µM]
Cc1ccc(C(=O)/C=C/c2ccc(-c3ccccc3[N+](=O)[O-])o2)cc1	-4	?	-1	-9%	-3%	-15%
Cc1ccc(C(=O)C(C)OC(=O)c2ccccc2[N+](=O)[O-])cc1 (configuration not stated)	71*	-6%	50*	6%	-1%	5%
